According to ChEMBL document CHEMBL3988442, “University of Dundee, Small-Polar-MMV Screening Library” (2021):
Screen size: about 85,000 compounds; about 440 (0.52%) showed an effect of 50% or more. The entries come from a sample that favours strong results as a whole.

Test: In vitro enzyme assay to detect hydrolysis of chlorophenol red-beta-D-[…] directly proportional to the number of Toxoplasma stably expressing beta-galactosidase
Assay type: functional, organism-based, Toxoplasma gondii
Parameters: scale not given: in the data most compounds retested in dose-response had high values

Row | SMILES | Percent Effect (50 µM) | Percent Effect (10 µM)
1 | O=C(c1cnsn1)N1CCN(C2CC2)C(=O)C1 | 91.53% | –
2 | NC(=O)CN1CCCN(C(=O)c2sccc2Br)CC1 | 2.336% | –
3 | CCS(=O)(=O)CCN(C)C(=O)Nc1cc(F)cc(Cl)c1 | 0.02752% | –
4 | CC(=O)Nc1nc(-c2ccccc2)c[nH]1 | – | -10.01%
5 | CC1(c2ccccc2)CCCN(Cc2cncn2C2CC2)C1 (centres undefined) | – | 20.67%
6 | Cl.NC(CC1CCCC1)c1ccccc1 (centres undefined) | – | -47.66%
7 | COc1ccc(C(C)N(C)Cc2c(C3CC3)[nH]c3ncccc23)cc1.Cl (centres undefined) | – | 65.16%
8 | Cc1cncc(C(=O)N2CCCCC2c2nc[nH]n2)c1 (centres undefined) | – | 2.456%
9 | CC(N)CCNS(=O)(=O)c1ccccc1 (centres undefined) | -13.24% | –
10 | Cc1cc(F)cc(C(=O)N(C)C(C)CN)c1 (centres undefined) | -5.582% | –
11 | CCCNC(=O)c1cc(-c2cnc(N3CCCC3)nc2)cn1C | – | 59.81%
12 | CCSCCC(C)N(C)C(=O)c1ccn(C)c(=O)c1 (centres undefined) | -4.294% | –
13 | CC(CCNC(=O)CCc1cccnc1)n1ccnc1 (centres undefined) | -1.131% | –
14 | Cn1nc(C(=O)NC2CC2)cc1NC(=O)C1CC1 | – | -1.586%
15 | CC(C)NC(=O)C1CN(C(=O)Cc2ccccc2)CC12CCOCC2 (centres undefined) | – | 0.09588%
16 | O=C(c1ccc(F)cc1)C(O)O | 0.6979% | –
17 | CC(C)(C)OC(=O)CNC1CCOCC1 | -4.673% | –
18 | CC(C(N)=O)N1CCN(C(=O)c2ccc(Br)cc2)CC1 (centres undefined) | 3.88% | –
19 | CC1Cc2cc(CO)ccc2O1 (centres undefined) | -10.07% | –
20 | COc1cccc(CNCC2CN(C)CCO2)c1 (centres undefined) | – | -20.59%
21 | CCCC(N)C(=O)N(C)Cc1cccc(N(C)C)c1 (centres undefined) | 89.59% | –
22 | Cc1cccc(OCC(=O)NCC2CCNCC2)c1 | -0.8091% | –
23 | COC(=O)c1cnc2c(c(C)nn2C)c1OC | – | 68.54%

Row | SMILES | Percent Effect (50 µM) | Percent Effect (10 µM)
24 | Cc1cc(NC(=O)C(C)N(C)Cc2cc(C)on2)on1 (centres undefined) | 5.589% | –
25 | Cc1cc(=O)n2c3c(cc(S(=O)(=O)NC4CC4)cc13)CCC2 | – | 88.28%
26 | CC1Cc2ccccc2N1C(=O)c1ccccn1 (centres undefined) | 2.942% | –
27 | Cn1nnc(NC(=O)c2ccc(C#N)cc2F)n1 | -8.268% | –
28 | CC(Nc1cccc2c1OCCO2)C(=O)Nc1ccc(S(N)(=O)=O)cc1 (centres undefined) | – | 5.712%
29 | N#CCc1ccc(CO)cc1 | -0.5268% | –
30 | CNS(=O)(=O)c1c[nH]cn1 | -8.669% | –
31 | CCCc1nc(C(=O)NCCc2cccnc2)cs1 | -0.1814% | –
32 | CNC(=O)C1(N(C)CCc2ccccc2)Cc2ccccc2C1 | – | 52.85%
33 | NCCOc1cccc(C(F)(F)F)n1 | -9.845% | –
34 | c1cncc(C2=NOC3(CCN(Cc4c[nH]c5ccccc45)CC3)C2)c1 | – | 26.44%
35 | CCC(N)(CC)CNS(=O)(=O)c1ccc2c(c1)CCO2 | -2.355% | –
36 | Cc1cccc(C)c1OCC(=O)N1CCOCC1c1ncon1 (centres undefined) | – | 56.8%
37 | CN1N=C(C(=O)NCCn2cccc2)CCC1=O | 4.885% | –
38 | CC(C)CC(C)CN1CCN(CCS(C)(=O)=O)CC1 (centres undefined) | -18.72% | –
39 | Cc1cc(NC(=O)c2ccc(F)cc2)[nH]n1 | -8.221% | –
40 | Cc1cccc(NS(=O)(=O)c2cc(C(=O)O)oc2C)c1 | – | -16.73%
41 | CNc1ncc2c(n1)CN(CCc1ccc(C)cc1)C2=O | – | -16.2%
42 | CCOCCCNc1cc(C)nn2cnnc12 | – | 66.33%
43 | Cc1n[nH]c(SCC(=O)NC2CCCCC2)n1 | 32.19% | –
44 | COC1CNc2ccccc2C1 (centres undefined) | -15.01% | –
45 | CCS(=O)(=O)CCNC1CCN(c2nc3ccc(Cl)cc3s2)CC1 | – | 6.923%
46 | CCC(N)C(=O)N1CCN(c2ccncc2Cl)CC1 (centres undefined) | 0.3763% | –

Row | SMILES | Percent Effect (50 µM) | Percent Effect (10 µM)
47 | CCCc1nc2c(c(C)c(C)n2Cc2ccncc2)c(N)c1CC | – | -0.599%
48 | Cn1cccc1C(=O)N1C[C@@H](OCc2ccncc2)[C@@H]2OCCC[C@@H]21.O=C(O)C(F)(F)F | – | 96.07%
49 | COc1ccc(C)cc1NC(=O)Cn1ccnc1 | 17.12% | –
50 | CC(=O)Nc1nc(C(=O)Nc2nccs2)cs1 | 1.313% | –
51 | O=C(COc1cccc(Cl)c1)N1CCOCC1c1ncon1 (centres undefined) | – | 37.28%
52 | CCc1noc(CC)c1CNC(=O)Nc1ncnn1C | 67.97% | –
53 | CCN1C[C@H](NC(=O)c2snnc2C(C)C)[C@@H](OC)C1 | 82.91% | –
54 | COc1ccc(OCCc2nnc(NC(C)=O)s2)cc1 | – | -4.781%
55 | COC(=O)c1ccc(NCC(=O)N2CCCCC2)cc1 | -5.615% | –
56 | CC1CCCN(CCCN)C1 (centres undefined) | 8.539% | –
57 | NC(=O)CCN1C(=O)CCC1=O | 1.954% | –
58 | CCN1CCN(S(=O)(=O)c2cnc(NC(C)=O)s2)CC1 | – | -3.243%
59 | CC(C)=CCN1CCN(CCO)CC1CCO (centres undefined) | 22.16% | –
60 | O=C(N1CCOCC1)[C@@]12CCO[C@@H]1CCN(C1CCOCC1)C2.O=C(O)C(F)(F)F | – | 86.48%
61 | Cc1ccc(Br)c(NCC(=O)N2CCOCC2)c1 | 6.776% | –
62 | Cc1nc2c(c(NCc3ccc(N)nc3)n1)CCCC2 | 50.4% | –
63 | Cc1cc(C2CCCN(CC(=O)Nc3nc4c(s3)CCC4)C2)n[nH]1 (centres undefined) | – | 56.52%
64 | CC(C)(C)OC(=O)N1CCC(n2cc(N)cn2)CC1 | -15.49% | –
65 | COc1c(CNC2CCOc3ccccc32)c(C(C)C)nn1C (centres undefined) | – | 0.6462%
66 | COc1ccc(F)c(F)c1C(=O)N1CCC(CN)C1 (centres undefined) | -13.62% | –
67 | Cc1ccc(NC(=O)CCCNC(=O)C2CC2)cc1 | 98.6% | –
68 | CCS(=O)(=O)N1CCC(NC(=O)c2ccc(Cl)o2)CC1 | -2.927% | –
69 | CCC(C)(O)CCN (centres undefined) | 17.18% | –

Row | SMILES | Percent Effect (50 µM) | Percent Effect (10 µM)
70 | O=C(O)C(F)(F)F.O=C([C@@H]1CCO[C@@H]2CCN(CC3CCOCC3)C[C@H]21)N1CCCO1 | – | -19.56%
71 | Cc1ccc(C(=O)N2CCN(c3nccs3)CC2)o1 | 7.068% | –
72 | CCOc1cc(CNCc2ccccn2)ccc1O | 12.08% | –
73 | CN(C)CC1CN(Cc2nc(-c3ccccn3)no2)CCO1 (centres undefined) | – | 86.82%
74 | CC(C)(C)OC(=O)N(CCNS(=O)(=O)N1CCOCC1)C1CC1 | – | -6.418%
75 | COC(=O)N1CCC(Nc2nnc(C(F)(F)F)s2)CC1 | 9.072% | –
76 | O=c1cc(Cn2ccnc2)nc2n1CCCN(Cc1ccco1)C2 | – | -0.8368%
77 | CN(CC(=O)N1CCOCC1)Cc1cc(Br)cs1 | 6.245% | –
78 | OCCOc1ccc(NCc2cccnc2)cn1 | – | 0.5408%
79 | NC(=O)COC(=O)c1cc(Cl)cc(C(F)(F)F)c1 | -16.81% | –
80 | Cc1nccc(CNc2ncc(C(N)=O)cc2Cl)n1 | -11.46% | –
81 | CC(=O)Nc1ncc(S(=O)(=O)Nc2ccccc2)s1 | – | 62.69%
82 | CNCCCNS(=O)(=O)c1ccc(Br)c(C(C)=O)c1 | 7.594% | –
83 | c1cc(SCCOCC2CCCO2)ccn1 (centres undefined) | 73.14% | –
84 | CSC(C)C(=O)Nc1ccc(Cl)c(C(=O)N(C)C)c1 (centres undefined) | 8.458% | –
85 | COCCn1cncc1CO | 5.728% | –
86 | Clc1cccc(-c2cccc(N3CCC(NC4CCOCC4)CC3)c2)c1 | – | 94.46%
87 | Cc1cc(=O)cc(C(=O)NCCCc2ccncc2)o1 | 15.6% | –
88 | CCC(CNc1ncnc2oc(C)nc12)Cc1ccccc1 (centres undefined) | – | -4.784%
89 | CCn1cc(C(=O)NCCCC(N)=O)c2ccccc21 | -17.15% | –
90 | O=c1cc(CN2CCOCC2)nc2sccn12 | 2.592% | –
91 | COCC1CCCCN1Cc1nc(-c2ccoc2)oc1C (centres undefined) | – | 1.217%
92 | CCOc1cccc(NC(=O)NCCN(C)C)n1 | -13.49% | –

Row | SMILES | Percent Effect (50 µM) | Percent Effect (10 µM)
93 | CCCN1CCC(CNc2ncccc2F)C1 (centres undefined) | -12.03% | –
94 | CN(C)CCNCC1CCOC(C)(C)C1 (centres undefined) | – | 12.77%
95 | CCN1C[C@H](NC(=O)c2cccn2C(C)C)[C@@H](OC)C1 | -5.083% | –
96 | Nc1nc2c(s1)Cc1ccccc1-2 | -5.547% | –
97 | O=C(CN1CCN(C(=O)c2sccc2C2CC2)CC1)NC1CC1 | – | 2.485%
98 | COCC(=O)Nc1c[nH]nc1C1CCCNC1 (centres undefined) | -10.17% | –
99 | c1cc(-c2cnccn2)cc(-c2ccn(CCN3CCCC3)n2)c1 | – | 1.269%
100 | OCCCN(Cc1ccccc1)Cc1ccccn1 | -0.1376% | –
101 | Cc1cc(C2CCCN2)no1 (centres undefined) | -6.252% | –
102 | COCCn1cnnc1CNc1cc(C)nc2c(C)c(C)nn12 | – | -11.49%
103 | CCn1cc(N2Cc3nc(N)ncc3C2=O)cn1 | – | 10.4%
104 | Cc1cc(NC(=O)NCCN2CCC(C)CC2)n(C)n1 | -15.44% | –
105 | CC(Nc1ccc(C#N)cn1)c1ccc2c(c1)OCO2 (centres undefined) | 3.939% | –
106 | COc1ccc2cc(C(=O)N(C)C)c(C)nc2c1 | -8.962% | –
107 | CC(C)[C@H](N)C(=O)N1CCC(C2CCOCC2)CC1 | 8.319% | –
108 | O=C(COc1ccc2c(c1)CCCC2=O)NCc1ccco1 | – | -0.7551%
109 | O=C(NCC(F)(F)F)C1CCN(CC(F)F)CC1 | -5.562% | –
110 | CCCN(C)C(CO)c1ccc(OC)cc1 (centres undefined) | -2.385% | –
111 | CCc1nc(Nc2cccc(C(=O)NC)c2)c2c(n1)c(C)nn2CC | – | 63.37%
112 | Nc1c[nH]nc1-c1ccccn1 | 64.31% | –
113 | Cc1cc(C(=O)N(C)Cc2cccs2)nc(N2CCCCC2)n1 | – | 73.87%
114 | CN(C)S(=O)(=O)NC(c1ccccc1)c1ccccc1 | 10.19% | –
